Usually inhibition stands for the change of the read-out against control, counted positive when it falls.

In all, about 4,700 compounds went through this assay and about 360 (7.7%) were called active. The entries come from a sample that favours actives as a whole. Values without a mark were called inactive.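 Rule for the calls: active = inhibition above a cutoff derived from the DMSO control wells (cut at about 30% in these data); inactive = the rest.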

This assay is described as follows: AlphaScreen optical interference compounds, counter-screen for MITF inhibitor project, biochemical, triplicate (AID 1259376). Conditions: LysRS AlphaScreen counterscreen, signal interference, at 2.6 µM, stronger effect = higher value. Background: Bead proximity is the source of the signal in Alpha formats.
`COc1cc(NC(=O)CCc2nc(C3=CCN(C)CC3)no2)cc(OC)c1OC`: the inhibition is 34.2% (active).

Take `COc1cccc(CN2CCN(Cc3ccccc3F)CC2)c1`: the inhibition was 16.6%.

Turning to `COc1ccc(CN2CCN(C(C)C)CC2)cc1`, the inhibition is 10.5%.

In the case of `CCN1CCc2nc3ccccc3c(C(=O)O)c2C1`, the inhibition was 4.31%.

As to `COc1ccccc1CN1CCN(C(=O)Cc2ccccc2)CC1`, the inhibition is 7.15%.

(Values after PubChem BioAssay AID1259376 (The Scripps Research Institute Molecular Screening Center, 2018).)
